The campaign covered roughly 220,000 compounds. About 2,000 (0.91%) were called active. Roughly 2% stayed inconclusive and do not appear here. No stated cut-off is given here; in the data, inconclusive means inhibition above about 80% without an active follow-up result; inactive means below that; test concentration not stated here. These entries were drawn from the full list. Results with a measured potency or affinity are listed apart.
Test: M. tuberculosis H37Rv growth inhibitors, H37Rv strain (AID 1626);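 further: bacteria incubated seven days before Alamar blue readout; 0% = bacteria only wells and 100% = bacteria with antibiotic wells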
Settings: stronger effect = higher value, concentration not given here

| Structure (SMILES) | inhibition |
| --- | --- |
| O=C(C1CCCN(c2nnc(-n3cccc3)s2)C1)N1CCN(c2ccccc2)CC1 (configuration not stated) | 63.1% (inactive) |
| O=C(Nc1cc(C(F)(F)F)ccc1Cl)C1CCN(c2nnc(-n3cccc3)s2)CC1 | -3.21% (inactive) |
| O=C(NCCCN1CCc2ccccc2C1)C1CCN(c2nnc(-n3cccc3)s2)CC1 | -4.77% (inactive) |
| O=C(C1CCN(c2nnc(-n3cccc3)s2)CC1)N1CCOCC1 | 0.74% (inactive) |
| COc1ccc(CN2C(=O)NC(=O)/C(=C\c3ccco3)C2=O)cc1 | -5.87% (inactive) |
| O=C(O)c1cc([N+](=O)[O-])cc2c1nnn2O | -1.94% (inactive) |
| COc1cccc(Oc2ccc(N/C=C/C(=O)C(C)(C)C)cc2)c1 | 1.22% (inactive) |
| CCOc1ccccc1N/C=C/C(=O)C(C)(C)C | 4.06% (inactive) |
| COc1cc(C(=O)Nc2ccc3c(c2)OCCO3)ccc1OC(C)C | -2.6% (inactive) |
| COc1ccccc1Oc1ccc(N/C=C/C(=O)C(C)(C)C)cc1 | -4.81% (inactive) |
| Cc1ccc(N/C=C/C(=O)C(C)(C)C)c(O)c1 | -0.76% (inactive) |
| CCOC(=O)c1ccc(N/C=C\C(=O)c2cccc(OC)c2)cc1 | 94.8% (inactive) |
| COc1ccc(N/C=C/C(=O)c2ccc(OC)c(OC)c2)cc1 | 47% (inactive) |
| CCOC(=O)c1ccc(NC(=O)Nc2ccc(OC)c(OC)c2)cc1 | -4.38% (inactive) |
| COc1ccccc1N(C(=O)c1snc(C(N)=O)c1N)C(C(=O)NCCC(C)C)c1ccco1 (configuration not stated) | -1.7% (inactive) |
| COc1ccc(C(=O)NC(=O)Nc2ncccc2C)cc1 | -9.06% (inactive) |
| O=C(N/N=C1\C(=O)c2cccc3cccc1c23)c1ccc(O)cc1 | 20.7% (inactive) |
| N#C/C(=C\c1c(Cl)cccc1Cl)c1nn(-c2ccccc2)c(-n2cccc2)c1C#N | -1.88% (inactive) |
| O=S(=O)(NCc1cccnc1)c1ccc(Cl)c(Cl)c1 | -0.1% (inactive) |
| CCOC(=O)c1c(-c2ccccc2)csc1NC(=O)CSc1nncs1 | 4.86% (inactive) |
| CCN(CC)C(=O)C(=O)c1cccn1-c1cccc(Cl)c1C#N | -4.03% (inactive) |
| CC(=O)c1c(C)[nH]c(C(=O)NCCc2cccc(C)c2)c1C | 3.77% (inactive) |
| CCn1c(COc2ccccc2)nc2ccccc21 | -0.43% (inactive) |
| O=C(Cc1csc(-c2ccccc2)n1)NCc1cccs1 | 2.64% (inactive) |
| COc1ccccc1C(=O)OCc1c(F)cccc1Cl | -0.9% (inactive) |

| Structure (SMILES) | inhibition |
| --- | --- |
| COC(=O)c1ccc(N/C=C/C(=O)c2ccc(OC)c(OC)c2)cc1 | 36.6% (inactive) |
| COc1ccc(C(=O)/C=C/Nc2ccc(NC(C)=O)cc2)cc1OC | 0.63% (inactive) |
| CCOC(=O)c1ccc(N/C=C/C(=O)c2ccco2)cc1 | 76.7% (inactive) |
| CCOC(=O)c1ccc(N/C=C/C(=O)c2ccc(OC)cc2)cc1 | 77.2% (inactive) |
| O=C(Nc1ccc(F)cc1F)c1cccnc1 | -2.1% (inactive) |
| O=C(NCCCCNC(=O)c1ccc(Br)s1)c1ccc(Br)s1 | -1.39% (inactive) |
| CCOc1ccc(NC(=O)c2ccccc2OCC(=O)c2ccccc2)cc1 | 4% (inactive) |
| COc1ccccc1-c1nnc(SCC(=O)N2CCOCC2)n1-c1ccccc1 | 1.2% (inactive) |
| COCCn1c(C)cc(C(=O)CSc2nc(C)nc3sc4c(c23)CCC4)c1C | -2.28% (inactive) |
| O=C(NCC(=O)N1CCC(N2CCCCC2)CC1)C1CCCCC1 | -10.3% (inactive) |
| CC(C)(C)c1nnc2sc(SCC(=O)N3CCc4ccccc43)nn2c1=O | 1.69% (inactive) |
| CCS(=O)(=O)N1CCN(C2Cc3ccccc3C2)CC1 | -4.5% (inactive) |
| O=C(COC(=O)CCCOc1ccc(Cl)cc1Cl)Nc1cccc(Cl)c1 | 6.33% (inactive) |
| COc1ccc(NC(=O)COC(=O)CCCOc2ccc(Cl)cc2Cl)cc1 | 12.7% (inactive) |
| COC(=O)CCC(=O)Nc1ccc(Cl)c(Cl)c1 | -2.69% (inactive) |
| Cc1cc(Cl)ccc1OCCCC(=O)NN | -1.79% (inactive) |
| Cc1cc(Cl)ccc1OCCCC(N)=O | -0.81% (inactive) |
| O=C(O)CCCC(=O)Nc1ccc(Cl)c(Cl)c1 | -7.53% (inactive) |
| COc1ccc(NC(=O)COC(=O)/C=C/C(=O)OCC(=O)Nc2ccc(OC)c(Cl)c2)cc1Cl | -1.96% (inactive) |
| CCOC(=O)/C=C/C(=O)OCC(=O)Nc1ccc(OC)c(Cl)c1 | 3.02% (inactive) |
| COc1ccc(CNC(=O)CS(=O)Cc2nc(-c3ccccc3C)oc2C)cc1 (configuration not stated) | 7.5% (inactive) |
| COc1ccc(/C=N/NC(=O)c2ccc(CN3c4cccc5cccc(c45)S3(=O)=O)cc2)cc1 | 0.99% (inactive) |
| CCOC(=O)c1sc(NC(=O)CCCCl)nc1C | 6.92% (inactive) |
| CC(C)Cn1c(N)c(C(=O)COC(=O)C2CCCCC2)c(=O)n(C)c1=O | -2.8% (inactive) |
| Cc1cc(NC(=O)COC(=O)c2ccc(S(=O)(=O)N3CCCC3)cc2)no1 | 5.16% (inactive) |

| Structure (SMILES) | inhibition |
| --- | --- |
| CN(c1ccccc1C(=O)NC1CC2CCC1C2)S(=O)(=O)c1ccccc1 (configuration not stated) | 5.72% (inactive) |
| CC1CCCC/C1=N\NC(=S)Nc1cccnc1 (configuration not stated) | -2.62% (inactive) |
| COc1ccc(NC(=O)CN(C)CC(=O)Nc2ccccc2SC)cc1Cl | -0.42% (inactive) |
| COc1ccccc1CNC(=O)CN(C)CC(=O)Nc1cccc(F)c1 | -0.48% (inactive) |
| CCCCOc1ccc(C(C)NC(=O)C2CCCN(S(=O)(=O)CC)C2)cc1 (configuration not stated) | -2.95% (inactive) |
| CCC(=NCCO)c1c(O)n(C2CCCCC2)c(=O)[nH]c1=O | 3.46% (inactive) |
| CCOC(=O)c1cnc2ccc(C(=O)OC)cc2c1Nc1ccc(C(=O)O)cc1 | -2.69% (inactive) |
| CCOC(=O)c1cnc2ccc(C)cc2c1Nc1ccc(N2CCOCC2)cc1 | 0.42% (inactive) |
| O=C(O)c1cc(-n2cccc2)ccc1N1CCOCC1 | -4.7% (inactive) |
| COc1ccccc1NC(=S)NC1CCCCCC1 | -4.57% (inactive) |
| CN(C)/C=C(/C(=O)c1ccccc1)n1cncn1 | -12.5% (inactive) |
| Cc1nn(C)c(C)c1/C=C(/C(=O)C(C)(C)C)n1cncn1 | -5.89% (inactive) |
| CCS(=O)(=O)c1c([N+](=O)[O-])ncn1C | 76.2% (inactive) |
| Cn1cnc([N+](=O)[O-])c1Cl | 0.19% (inactive) |
| Cc1cccc(Sc2c([N+](=O)[O-])ncn2C)c1 | 4.79% (inactive) |
| Cn1cnc([N+](=O)[O-])c1Oc1ccc2ccccc2c1 | 13.9% (inactive) |
| Cc1cccc(C(=O)N=c2c(C#N)cc3c(=O)n4cccc(C)c4nc3n2Cc2ccco2)c1 | -8.85% (inactive) |
| CCN(C(=O)COC(=O)c1cc(S(=O)(=O)Nc2c(C)n(C)n(-c3ccccc3)c2=O)ccc1Cl)C1CCCCC1 | -3.86% (inactive) |
| Cc1cccc(NC(=O)CCOc2ccccc2)c1 | -1.8% (inactive) |
| Cc1cc(C)n(-c2nc(-c3ccccc3)cs2)n1 | 4.34% (inactive) |
| O=C(CNC(=O)c1ccco1)OCc1ccc(C(=O)c2ccccc2)cc1 | 3.51% (inactive) |
| Cc1ccc(C)c(CSCC(=O)NCc2cccs2)c1 | -7.19% (inactive) |
| Cc1cccc(N2CCN(Cc3ccoc3)CC2)c1C | 2.81% (inactive) |
| Cc1cc(C)n(-c2nc(SCC(=O)O)c3c4c(sc3n2)CCCC4)n1 | 63.1% (inactive) |
| Cc1cc(C)n(-c2nc(SCCN(C)C)c3c4c(sc3n2)COC(C)(C)C4)n1 | 14.6% (inactive) |

| Structure (SMILES) | inhibition |
| --- | --- |
| Cc1cc(C)n(-c2nc(NCCCN(C)C)c3c4c(sc3n2)CCCC4)n1 | 17.3% (inactive) |
| Cc1cc(C)n(-c2nc(SCC(=O)Nc3nccs3)c3c4c(sc3n2)COC(C)(C)C4)n1 | 23.3% (inactive) |
| CC1(C)Cc2c(sc3nc(SCC(=O)O)[nH]c(=O)c23)CO1 | -1.16% (inactive) |
| CCCN(CC(=O)Nc1ccc(F)c(F)c1F)Cc1cc(=O)n2ccsc2n1 | -1.11% (inactive) |
| O=C(NCc1ccco1)C12CC3CC(C1)CC(C(=O)NCc1ccco1)(C3)C2 | -5.09% (inactive) |
| O=c1c2ccccc2nc(-c2cccc(Cl)c2)n1O | 66.9% (inactive) |
| O=c1c2ccccc2nc(-c2ccccc2Cl)n1O | 2.24% (inactive) |
| CC1CC(C)CN(c2ccc(C(=O)NCc3ccc4c(c3)OCO4)cc2[N+](=O)[O-])C1 (configuration not stated) | 13.2% (inactive) |
| Cc1ccccc1C(=O)Nc1ccc(C(=O)N/N=C/c2ccc(O)c(Br)c2)cc1 | 6.55% (inactive) |
| CCOC(=O)N1CCC(NC(=O)C2CCCN(C(=O)c3cc4sccc4n3C)C2)CC1 (configuration not stated) | -2.27% (inactive) |
| O=C(NCCN1CCN(c2ccccc2)CC1)c1cccn2c(=O)c3ccccc3nc12 | 5.61% (inactive) |
| COc1ccc(CCNc2cc(C)nc3c(-c4ccccc4)cnn23)cc1OC | 1.98% (inactive) |
| COCCNc1cc(C)nc2c(-c3ccccc3OC)c(C)nn12 | -2.69% (inactive) |
| Cc1cc(Cl)n2nc(C)c(-c3ccc(Cl)cc3)c2n1 | 0.72% (inactive) |
| Cc1cc(NCCC(C)C)n2nc(C)c(-c3ccccc3)c2n1 | 11.3% (inactive) |
| CCOC(=O)c1ccc(NC(=O)C2CCN(C(=O)c3ccc(OC)c(OC)c3)CC2)cc1 | -6.93% (inactive) |
| O=C(NC1=NCCCCC1)c1cccc2ccccc12 | -1.94% (inactive) |
| COc1cccc(CNCCSc2nnnn2C)c1 | 6.16% (inactive) |
| CCNC(=O)N1CCCC(C(=O)c2ccc3cc(OC)ccc3c2)C1 (configuration not stated) | -5.17% (inactive) |
| COC(=O)c1ccc(CSc2nnc3c(Cl)cc(Cl)cn23)o1 | -5.19% (inactive) |
| CCc1ccc(NC(=O)N(Cc2ccco2)C(C)c2cccs2)cc1 (configuration not stated) | 0.17% (inactive) |
| CCN(CCCNC(=O)C1CCC(=O)N1C1CCCC1)c1cccc(C)c1 (configuration not stated) | 0.34% (inactive) |

— PubChem BioAssay AID1626 (SRMLSC, 2009)
